We go through four molecules from PubChem BioAssay (EPA / NIEHS).

For test [1], the target named is rat Glutamate, NMDA Agonist Site (GluNMDA), Grin1 (gene 24408) (UniProt P35439). The test can be described thus: NVS_LGIC_rGluNMDA_Agonist: NovaScreen (NVS) Ligand-Gated Ion Channel Assay for rat Glutamate, NMDA Agonist Site (GluNMDA) (AID 2283327). The gist of the method:
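Radioligand displacement at the agonist site on rat forebrain membrane preparations, read by filter scintillation after 1 h. Chemicals were first run at 25 uM in duplicate; those passing threshold were titrated to a 50 uM maximum.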

Test [2] deals with human Constitutive Androstane Receptor (CAR), NR1I3 (gene 9970) (UniProt Q14994). The test is described as follows: NVS_NR_hCAR_Agonist: NovaScreen (NVS) Nuclear Receptor Binding Assay for human Constitutive Androstane Receptor Agonism (CAR) (AID 2283328). Here is the method: NVS_NR_hCAR_Agonist is a biochemical, single-readout assay that uses extracted gene-proteins in a cell-free assay. Measurements were taken 1 hour after chemical dosing in a 384-well plate.NVS_NR_hCAR_Agonist is one of one assay component(s) measured or calculated from the NVS_NR_hCAR_Agonist assay. It is designed to make measurements of fluorescent resonance energy transfer, a form of binding reporter, as detected with fluorescent resonance energy transfer signals by Time-Resolved Fluorescence Resonance Energy Transfer (TR-FRET) technology.Data from the assay component NVS_NR_hCAR_Agonist was analyzed into 1 assay endpoint. This assay endpoint, NVS_NR_hCAR_Agonist, was analyzed in the positive analysis fitting direction relative to DMSO as the negative control and baseline of activity. Using a type of binding reporter, gain-of-signal activity can be used to understand changes in the binding as they relate to the gene NR1I3. Furthermore, this assay endpoint can be referred to as a primary readout, because the performed assay has only produced 1 assay endpoint. To generalize the intended target to other relatable targets, this assay endpoint is annotated to the nuclear receptor intended target family, where the subfamily is non-steroidal. […]
Chain of human Constitutive Androstane Receptor (CAR), NR1I3 (gene 9970) (Q14994 whole entry, looked up): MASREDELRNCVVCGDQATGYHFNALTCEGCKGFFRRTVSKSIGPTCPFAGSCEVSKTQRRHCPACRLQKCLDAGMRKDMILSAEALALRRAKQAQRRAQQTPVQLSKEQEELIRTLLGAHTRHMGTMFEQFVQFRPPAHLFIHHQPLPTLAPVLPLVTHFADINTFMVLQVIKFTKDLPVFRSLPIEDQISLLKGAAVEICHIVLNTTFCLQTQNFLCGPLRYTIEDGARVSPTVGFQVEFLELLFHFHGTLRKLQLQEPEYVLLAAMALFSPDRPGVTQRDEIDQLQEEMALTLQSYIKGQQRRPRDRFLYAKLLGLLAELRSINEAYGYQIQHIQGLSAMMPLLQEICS

Test [3] concerns the target human Androgen Receptor (AR), AR (gene 367) (UniProt P10275). The test is described as follows: NVS_NR_hAR: NovaScreen (NVS) Nuclear Receptor Binding Assay for human Androgen Receptor (AR) (AID 2283332). Here is the method: NVS_NR_hAR is a biochemical, single-readout assay that uses extracted gene-proteins from LnCAP in a cell-free assay. Measurements were taken 20 hours after chemical dosing in a 96-well plate.NVS_NR_hAR is one of one assay component(s) measured or calculated from the NVS_NR_hAR assay. It is designed to make measurements of radioligand binding, a form of binding reporter, as detected with scintillation counting signals by Lysate-based radiodetection technology.Data from the assay component NVS_NR_hAR was analyzed into 1 assay endpoint. This assay endpoint, NVS_NR_hAR, was analyzed in the positive analysis fitting direction relative to DMSO as the negative control and baseline of activity. […] Furthermore, this assay endpoint can be referred to as a primary readout, because the performed assay has only produced 1 assay endpoint. […]
Binding assays used specific radioligands (tritiated, iodinated) with non-radioactive competitive displacement ligands in agonist or antagonist protocols (as indicated) and various reference compounds and inhibitors to titrate specific binding to receptors and transporters. Most enzyme assays (CYPs, kinases, phosphatases, proteases, HDACs) used recombinant protein and specific substrates (fluorescence mostly, some colorimetric and radioactive) and inhibitors, followed by a biochemical separation of substrate and product. […]

Records with an inconclusive call do not appear. The source made the active and inactive calls. How the source made its calls: active means hit-call score of the fitted dose curve at least 0.9, where 1 is the maximum; inconclusive means response in the unintended direction; inactive means score below 0.9.

Chain of human Androgen Receptor (AR), AR (gene 367) (P10275 whole entry, looked up): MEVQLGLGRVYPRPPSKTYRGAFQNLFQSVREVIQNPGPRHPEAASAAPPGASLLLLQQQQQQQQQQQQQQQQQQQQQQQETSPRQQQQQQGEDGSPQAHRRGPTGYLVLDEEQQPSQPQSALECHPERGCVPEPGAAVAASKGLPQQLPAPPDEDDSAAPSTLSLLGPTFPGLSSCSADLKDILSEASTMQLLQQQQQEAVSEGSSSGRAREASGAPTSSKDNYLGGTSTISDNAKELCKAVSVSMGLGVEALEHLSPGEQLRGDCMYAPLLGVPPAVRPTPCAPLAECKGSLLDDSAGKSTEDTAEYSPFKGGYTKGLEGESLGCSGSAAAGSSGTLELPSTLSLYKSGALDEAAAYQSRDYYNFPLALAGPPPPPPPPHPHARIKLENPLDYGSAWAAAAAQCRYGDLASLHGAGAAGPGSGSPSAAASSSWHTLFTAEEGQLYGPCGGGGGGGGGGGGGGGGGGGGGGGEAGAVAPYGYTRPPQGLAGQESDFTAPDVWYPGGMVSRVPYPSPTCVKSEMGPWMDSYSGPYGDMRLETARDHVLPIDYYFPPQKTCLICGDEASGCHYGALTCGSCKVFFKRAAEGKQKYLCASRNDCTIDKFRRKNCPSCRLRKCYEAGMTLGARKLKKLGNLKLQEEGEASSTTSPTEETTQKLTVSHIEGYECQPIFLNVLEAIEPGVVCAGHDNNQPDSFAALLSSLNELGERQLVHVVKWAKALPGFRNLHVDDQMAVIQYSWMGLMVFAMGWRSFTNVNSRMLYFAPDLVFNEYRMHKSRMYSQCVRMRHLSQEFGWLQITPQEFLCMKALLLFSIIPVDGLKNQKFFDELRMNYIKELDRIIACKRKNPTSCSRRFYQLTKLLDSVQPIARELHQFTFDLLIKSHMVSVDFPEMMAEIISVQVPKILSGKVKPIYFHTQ

In general, AC50 refers to the midpoint of the concentration-response curve, whichever way the signal moves. With `CN(C)CCCN1c2ccccc2Sc2ccc(Cl)cc21`, in test [1], the AC50 was 25 µM (active).

Take `NC(=Nc1ccccc1)Nc1ccccc1`: the outcome in test [1] was inactive.

As for `CC(C)OC(=O)C(C)(C)Oc1ccc(C(=O)c2ccc(Cl)cc2)cc1`, in test [2], the result was inactive.

`Cc1cc(SC2=C(O)C[C@@](CCc3ccc(N)cc3)(C(C)C)OC2=O)c(C(C)(C)C)cc1CO`: in test [3], the AC50 was 9.33 µM (active).
